PubChem BioAssay (Tox21)
Results filed as inconclusive are left out. Values without a mark were called inactive. Calls come from the whole dose curve; as a rule, active = well fitted cell-killing curve with a large enough effect in the repeat runs; inconclusive = weak or mixed curves, or effect the other way; inactive = no such curve, though single readings can be large or run the other way.

Test: qHTS assay to identify small molecule antagonists of the vitamin D receptor (VDR) signaling pathway - cell viability counter screen (AID 743225); note: nearly all actives have a fitted effect of over 50% in size
Details: VDR-bla HEK293T viability, CellTiter-Glo luminescence, 16 h; series mostly up to 61 µM; viability change, negative = cytotoxic: at the top concentration
Excerpt: U.S. Tox21 Program National Center for Advancing Translational Sciences [NCATS] NIH Chemical Genomics Center [NCGC] U.S. Environmental Protection Agency [EPA] National Institutes of Environmental Health Sciences [NIEHS] National Toxicology Program [NTP] U.S. Food and Drug Administration [FDA] Tox21 Assay Overview: The vitamin D receptor (VDR), a member of nuclear hormone receptor superfamily, plays a critical role in calcium homeostasis and bone metabolism. It is also involved in cell differentiation and growth, and thrombogenicity. To identify the compounds that inhibit VDR signaling, the VDR-UAS-bla HEK 293T cell line (Invitrogen, Carlsbad, CA, USA) containing a beta-lactamase reporter gene under the control of an upstream activator sequence (UAS) was used to screen the Tox21 10K compound library. The cytotoxicity of the Tox21 compound library against the VDR-bla cell line was tested in parallel by measuring the cell viability using CellTiter-Glo assay (Promega, Madison, WI) in the same wells.
Tox21 Assay Protocol Summary: VDR-bla cells were dispensed at 2,000 cells/5 uL of assay medium per well into black wall/clear-bottom 1536-well plates using a Multidrop Combi (Thermo Fisher Scientific, Waltham, MA) dispenser. After the assay plates were incubated at a 37C and 5% CO2 for 4 h, 23 nL of compounds dissolved in DMSO, positive controls or DMSO only was transferred to the assay plate by a Pintool station (Kalypsys, San Diego, CA), followed by addition of 1 uL of 1-alpha, 25-Dihydroxy Vitamin D3 (3 nM, final concentration in the wells) using a Bioraptr Flying Reagent Dispenser (FRD) workstation (Beckman Coulter, Indianapolis, IN). The plates were incubated at 37C and 5% CO2 for 16 h, and then 1 uL of LiveBLAzerTM B/G FRET substrate was added using a Bioraptr FRD. The plates were incubated at room temperature for 2 h and fluorescence intensity was measured by an Envision plate reader (PerkinElmer, Shelton, CT). For cell viability readout that measures cytotoxicity, 3 ul/well of CellTiter-Glo reagent was added into the assay plates using a Bioraptr FRD. After 30 min incubation at room temperature, the luminescence intensity in the plates was measured using a ViewLux plate reader (PerkinElmer).
% is set by controls: 0 for no effect and ±100 for the full control effect.

| Structure (SMILES) | viability change, negative = cytotoxic |
| --- | --- |
| CC(=O)O[C@@H]1CC2C3CCc4cc(OC(=O)c5ccccc5)ccc4C3CCC2(C)[C@H]1OC(C)=O (stereo not given in full) | 1.81% |
| CN(C)CCc1c[nH]c2ccc(CS(=O)(=O)N3CCCC3)cc12 | 1.23% |
| O=S(=O)(O)c1cc(I)c(O)c2ncccc12 | 4.16% |
| N[C@H]1C(O)O[C@H](CO)[C@@H](O)[C@@H]1O (stereo not given in full) | 4.61% |
| O=Cc1ccccc1S(=O)(=O)O | 20.6% |
| CCCC(=O)C(CC)Sc1ccoc1C (stereo not given) | -2.78% |
| O=C(O)CCC(=O)Nc1ccc(S(=O)(=O)Nc2nccs2)cc1 | 3.16% |
| CCCCC(O)/C=C(C)/C=C/C=C/C(=O)N1CCCC1=O (stereo not given) | -12.7% |
| CC1(C)C(=O)C(C)(C)C1=O | 5.9% |
| CC1(C)CC(N)CC(C)(C)N1 | -5.9% |
| C=C(C)C(=O)OCCCC | 4.08% [at 78.8 µM] |
| CC(=O)SCC(CC(=O)c1ccc(C)cc1)C(=O)O (stereo not given) | -5.43% |
| CC(C)(C)C(=O)CCc1ccc(Cl)cc1 | -27.2% |
| CCCCCCCCS(=O)(=O)O | 0.768% [at 78.8 µM] |
| O=C1c2ccccc2C(=O)N1CO | 3.38% [at 78.8 µM] |
| O=S(=O)(O)c1ccc(Cl)cc1 | 9.55% |
| CCCCN(CCCC)CCCCCCN(CCCC)CCCC | 7.86% |
| C=CC(=O)CC | 4.03% [at 78.8 µM] |
| NCC1CCC(C(=O)Oc2ccc(CCC(=O)O)cc2)CC1 (stereo not given) | 7.09% |
| Cc1cc2c(cc1CC(=O)c1sccc1S(=O)(=O)Nc1onc(C)c1Cl)OCO2 | -0.756% |

| Structure (SMILES) | viability change, negative = cytotoxic |
| --- | --- |
| COc1cnc(NS(=O)(=O)c2ccc(N)cc2)nc1 | 18.9% |
| C=C(C)C(=O)OCCOC1CC2CC1C1C=CCC21 (stereo not given) | -5.76% [at 78.8 µM] |
| O=CN1CCCCC1 | 9.71% |
| CN(C)CCC[C@@]1(c2ccc(F)cc2)OCc2cc(C#N)ccc21 | -19.2% |
| CCc1ccc(CC)cc1 | -11% [at 78.8 µM] |
| C[Si](C)(C)O[Si](O)(O)O | 7.49% |
| C=CCN1CCc2nc(N)sc2CC1 | 2.05% |
| Cc1cc(N)no1 | -3.81% [at 78.8 µM] |
| O=c1c(O)c(O)c1=O | -2.31% |
| COc1cc(NS(=O)(=O)c2ccc(N)cc2)ncn1 | 0.417% |
| CCCCCCCCCCCCCCCC(=O)OC | -2.42% [at 28.5 µM] |
| CNC(=O)c1c(I)c(NC(C)=O)c(I)c(C(=O)O)c1I | 3.13% |
| CCC(C)c1nccnc1OC (stereo not given) | -3.28% |
| CCCCCCCCCCCCCCBr | 1.93% [at 78.8 µM] |
| O=Cc1ccc(C(=O)O)cc1 | 0.147% [at 78.8 µM] |
| N#Cc1cc(NC(=O)C(=O)O)c(Cl)c(NC(=O)C(=O)O)c1 | 8.7% |
| CCCCCCCOC(C)=O | -3.35% |
| CCCC[O][Al]([O]CCCC)[O]CCCC | 3.32% |
| OCCC(F)(F)C(F)(F)C(F)(F)C(F)(F)C(F)(F)C(F)(F)F | 16.1% |
| C/C=C(\C)C(=O)OC/C=C(\C)CCC=C(C)C | 6.09% |
